# Screening data deposited in PubChem by several laboratories.
# Most compounds without a hit are left out; they make up all but 4.2% or so of the library.
# NALP1 yeast inh: blocks the NALP1 inflammasome reconstituted in yeast | S. cerevisiae NALP1/ASC/caspase-1 growth, X-gal OD620, 72 h | actives 0.61% (n = 280,000) | AID 2071 | inhibition, % at 10 µM; in the data active = inhibition mostly above about 24%, no sharp cut-off; inactive = mostly below about 32%
# NLRP3 yeast inh: inhibitors of NALP3 inflammasome in yeast. actives 0.39% (n = 330,000). Yeast reconstituted NLRP3/ASC/caspase-1, beta-gal luminescence, 24 h. inhibition, % at 10 µM;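 active = inhibition of 50% or more; inactive = inhibition below 50%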;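 note: plate controls were induced DMSO wells for no effect and uninduced yeast grown without galactose for full effect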
# tim10-1 inh: inhibits growth of tim10-1 mutant yeast. S. cerevisiae tim10-1 ts strain growth, BacTiter-Glo, 24 h. inhibition, % at 20 µM. actives 2.2% (n = 330,000). AID 463190;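 active = inhibition of at least 40%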;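 note: mutant grown at 25 °C; 0% = DMSO wells with yeast and 100% = wells holding no yeast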
# V-ATPase pH: regulators of yeast V-ATPase proton transport | S. cerevisiae, pHLuorin cytosolic pH fluorescence | response, % at 10 µM | actives 0.37% (n = 350,000) | AID 504577; in the data active = response mostly above about 7.3%, no sharp cut-off; inactive = mostly below about 5.4%; note: actives read high
# TIM10 inh: TIM10 yeast growth inhibition; S. cerevisiae TIM10 strain growth, BacTiter-Glo luminescence, 24 h; inhibition, % at 10 µM; actives 1.4% (n = 330,000); AID 463195;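 active = inhibition of 40% or more at the single tested concentration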;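 note: wild-type TIM10 isogenic control strain grown at permissive 25 °C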
# tim23-1 inh: growth inhibitors of tim23-1 mutant yeast; AID 463212; actives 1.3% (n = 330,000); inhibition, % at 20 µM; S. cerevisiae tim23-1 growth, BacTiter-Glo luminescence, 24 h;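 active = growth inhibition of the mutant yeast at or above 50%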;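 note: temperature-sensitive mutant grown at 25 °C; plate controls were DMSO-treated mutant yeast for no effect and medium wells lacking yeast for full effect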
# tim10-1 confirm: tim10-1 yeast growth inhibition, confirmed. shares compounds with tim10-1 inh. S. cerevisiae tim10-1 ts strain growth, BacTiter-Glo, 24 h. inhibition, % at 20 µM. actives 56% (n = 7,400). AID 463213;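 active = inhibition of yeast growth at or above a set limit in either of two repeat tests at 20 µM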;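 note: tim10-1 mutant grown at permissive 25 °C to find synthetic lethal compounds; 0% = DMSO yeast wells and 100% = medium wells without yeast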
# tim10 confirm: TIM10 yeast growth inhibition, confirmed; shares compounds with TIM10 inh; S. cerevisiae tim10 strain growth, BacTiter-Glo luminescence, 24 h; inhibition, % at 10 µM; actives 63% (n = 4,600);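 active = inhibition of yeast growth at or above a set limit in either of two replicates at 10 µM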;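 note: this counterscreen used the strain with wild-type TIM10; 0% = yeast with DMSO and 100% = medium wells lacking yeast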
# tim23-1 conf: confirmation of tim23-1 mutant yeast growth inhibitors. shares compounds with tim23-1 inh. S. cerevisiae tim23-1 growth, BacTiter-Glo luminescence, 24 h. inhibition, % at 20 µM. actives 83% (n = 4,400);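 active = inhibition above about 39% in either of two replicate wells at 20 µM, limit read from the data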;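 note: temperature-sensitive tim23-1 mutant grown at 25 °C; 0% = DMSO wells with yeast and 100% = medium wells without yeast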
# * hit, by the source's call; · = no result shown.
SMILES,NALP1 yeast inh,NLRP3 yeast inh,tim10-1 inh,V-ATPase pH,TIM10 inh,tim23-1 inh,tim10-1 confirm,tim10 confirm,tim23-1 conf
CCN(CC)CCN(C(=O)CCS(=O)(=O)c1ccccc1)c1nc2cc(C)cc(C)c2s1,14.1,5.3,50.9*,-0.3,44.1*,54.8*,28.8,29.6*,39.0*
COc1ccc(C(=O)C(O)C(c2ccc(C)cc2)N2CCOCC2)cc1OC (centres undefined),12.4,27.3,8.6,-1.3,19.8,7.3,·,·,·
CC(Sc1nncn1C)C(=O)Nc1ccc2ccccc2c1 (centres undefined),·,13.6,-8.3,1.5,1.2,2.2,·,·,·
CCOc1cc(/C=N/Nc2ccccc2Cl)ccc1OCC(=O)O,12.4,·,·,-1.7,·,·,·,·,·
Cc1cccc(CC2CC(=O)N(c3nc4ccccc4s3)C2=O)c1 (centres undefined),9.4,-0.3,33.9,-1.5,31.8,31.3,·,·,·
CCc1sc(C(=O)NCCCn2ccnc2)cc1Br,24.5,3.5,-11.9,5.7,6.7,-3.6,·,·,·
CCOC(OCC)c1cn(Cc2ccc3c(c2)C(=O)c2ccccc2C3=O)nn1,11.9,8.1,43.9*,·,36.7,61.3*,16.4,·,78.2*
NC(=O)CN1C(=O)C(O)(CC(=O)/C=C\C=C\c2ccccc2)c2ccccc21 (centres undefined),8.2,-5.8,-6.4,1.5,5.7,16.4,·,·,·
C=CCNC(=O)COc1coc(CN2CCN(C(=O)c3ccco3)CC2)cc1=O,·,14.8,-0.1,8.0,5.2,-11.5,·,·,·
COc1ccccc1C/C(N)=N/OC(=O)c1ccc(C)c([N+](=O)[O-])c1,4.6,31.1,69.1*,-1.8,85.7*,75.2*,42.8*,85.9*,41.5*
COc1ccc(C(=O)/C=C/Sc2nc3ccccc3o2)cc1,21.1,12.7,50.4*,6.1,38.2,74.9*,38.3*,·,66.4*
O=C(O)CCSc1ccc([N+](=O)[O-])cc1[N+](=O)[O-],3.9,-1.5,43.6*,0.6,7.1,51.4*,30.2*,·,53.5*
CCC(C)(C)NC(=O)CN(Cc1ccco1)C(=O)CCC(=O)Nc1nccs1,2.0,3.3,6.5,1.1,7.3,10.5,·,·,·
CCSC1=NCCN1C(=O)Cc1ccc(-c2ccccc2)cc1,18.1,-2.6,77.5*,-4.0,76.5*,66.9*,75.8*,74.3*,35.6
N/C(=N\OC(=O)Nc1ccccc1)c1ncc([N+](=O)[O-])s1,·,19.2,51.2*,-7.5,56.7*,77.1*,47.7*,60.2*,18.9
CC(C)(C)Nc1c([N+](=O)[O-])c(=O)sc2ccccc12,-4.5,15.2,54.6*,1.3,59.6*,71.3*,52.8*,48.6*,68.6*
Cc1cccc(N=N/C(=C\O)C(=O)c2ccc(Br)cc2)c1,2.0,13.1,57.2*,-0.1,36.0,63.6*,51.9*,·,43.6*
CCOc1ccc(C(C)(C)C)cc1S(=O)(=O)n1nc(C)cc1C,-0.5,31.4,45.7*,4.3,46.4*,53.6*,40.8*,0.0,50.5*
Nc1ccc(/C=C/C(=O)c2ccco2)cc1,28.6,8.0,15.0,0.9,10.9,33.2,·,·,·
CCOC(=O)/C(N=Nc1ccc2c(c1)OCO2)=C(\C)O,12.9,37.1,15.1,-1.8,10.1,6.5,·,·,·
Cc1cccc(Cc2ncc(C(F)(F)F)cc2Cl)c1,2.7,7.6,-3.0,-2.4,-0.2,0.4,·,·,·
Cc1ccc(/C=C2/C(=O)ON=C2c2ccccc2)o1,-4.0,11.7,51.6*,0.9,19.4,74.4*,40.0*,·,75.6*
O=C1c2ccccc2C(=O)c2c(Nc3ccc(CCO)cc3)ccc(O)c21,32.9,24.7,59.0*,2.0,34.1,56.9*,36.9*,·,51.3*
CSC1=NCCN1C(=O)Cc1ccc(-c2ccccc2)cc1,18.2,18.7,61.3*,0.5,59.1*,73.1*,68.5*,67.2*,35.4
O=C(NC(=S)NC1C2CC3CC(C2)CC1C3)c1ccccc1 (centres undefined),1.8,40.0,47.7*,2.3,40.8*,53.9*,39.1*,21.9,66.8*
SMILES,NALP1 yeast inh,NLRP3 yeast inh,tim10-1 inh,V-ATPase pH,TIM10 inh,tim23-1 inh,tim10-1 confirm,tim10 confirm,tim23-1 conf
COCCCN1C(=O)C(=O)/C(=C(/O)c2ccc(S(=O)(=O)N3CCOCC3)cc2)C1c1ccc(OC)cc1 (centres undefined),14.9,-4.2,-2.6,4.9,14.8,11.8,·,·,·
COc1ccc(-c2nc3ccccc3c(=O)n2N)cc1,7.2,11.1,6.8,1.4,2.8,10.2,·,·,·
CCCCC1CN2CCc3c([nH]c4ccccc34)C2(C)C1 (centres undefined),34.2,25.3,-2.3,2.2,-2.1,13.5,·,·,·
c1ccc(-c2nc3nonc3nc2-c2ccccc2)cc1,-12.1,-43.4,79.7*,7.4,63.9*,61.4*,72.5*,56.6*,84.5*
Cc1ccc(C2CN(C)C3(C(=O)Nc4ccccc43)C23COc2ccccc2C3=O)cc1 (centres undefined),7.0,-18.9,45.2*,4.4,28.9,53.2*,37.4*,·,47.3*
CC(C)COC(=O)C(C#N)c1nc2ccccc2nc1N1CCN(Cc2ccccc2)CC1 (centres undefined),-16.3,21.4,42.1*,-0.2,39.4,51.4*,11.8,·,21.2
CCC[n+]1c2ccccc2cc2ccccc21,-1.9,24.6,68.0*,2.4,66.5*,56.1*,65.5*,61.5*,60.2*
CCS(=O)(=O)C1=NN2C(=N)/C(=C\c3ccc(SCc4ccco4)o3)C(=O)N=C2S1,23.8,·,·,4.5,·,·,·,·,·
COc1ccc(-c2nc3scc(-c4ccc(OC)c(OC)c4)c3c(=O)o2)cc1,-15.4,12.4,4.1,0.0,-7.3,-9.5,·,·,·
COc1ccc(/C=c2\sc3nc(-c4ccccc4OC)nn3c2=O)c(OC)c1,35.9,10.0,17.6,-1.7,-19.9,-0.1,·,·,·
O=c1[nH]cnc2c1c(-c1ccccc1)cn2-c1cccc(Cl)c1,19.6,-29.9,46.4*,0.5,24.6,60.1*,36.2*,·,38.0*
COc1ccc(C2CC(=O)Oc3cc(C)cc(C)c32)cc1 (centres undefined),·,·,12.4,-2.4,-7.4,44.0,·,·,·
COC(=O)C1C(c2ccccc2)C=CC(c2ccccc2)C1C(=O)O (centres undefined),·,-2.3,-4.1,-2.8,1.0,4.4,·,·,·
